Screens from PubChem BioAssay.
TrxR1 inh: blocks rat thioredoxin reductase 1; Potency, µM (doses to about 114 µM), actives largely listed as inhibitors; actives 1% (n = 390,000); recombinant rTrxR1, NADPH fluorescence consumption, selenite substrate; AID 588453; O89049; further: nearly all actives have a fitted effect of over 65% in size
Target sequence (O89049 whole entry, looked up): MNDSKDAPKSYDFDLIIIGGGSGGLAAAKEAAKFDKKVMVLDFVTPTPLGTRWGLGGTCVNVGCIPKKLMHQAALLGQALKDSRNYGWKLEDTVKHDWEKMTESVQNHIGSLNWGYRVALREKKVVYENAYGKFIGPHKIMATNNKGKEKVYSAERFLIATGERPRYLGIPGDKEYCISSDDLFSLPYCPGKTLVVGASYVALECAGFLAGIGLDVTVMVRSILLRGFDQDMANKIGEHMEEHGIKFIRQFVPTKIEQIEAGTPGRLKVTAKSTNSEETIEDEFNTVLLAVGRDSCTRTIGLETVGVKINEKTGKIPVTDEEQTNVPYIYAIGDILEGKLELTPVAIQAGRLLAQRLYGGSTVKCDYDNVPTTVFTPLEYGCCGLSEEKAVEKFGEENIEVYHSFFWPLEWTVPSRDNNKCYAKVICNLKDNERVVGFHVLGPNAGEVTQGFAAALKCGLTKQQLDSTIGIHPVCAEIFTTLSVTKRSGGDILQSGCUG
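Rat TrxR1 (90 nM in the dispensed reagent) was pre-reduced with 400 uM NADPH for 5 min at room temperature, then incubated with compound for 15 min. After 400 uM selenite was added, NADPH fluorescence (Ex 340/Em 450 nm) was followed for 8 min.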
TrxR1 substrate: is turned over as a substrate by rat TrxR1. purified TrxR1 substrate turnover, NADPH consumption readout. O89049. Potency, µM (series often up to 114 µM). actives 0.01% (n = 390,000); further: nearly all actives have a fitted effect of over 50% in size
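Rat TrxR1, dispensed at 90 nM, was prereduced with 400 uM NADPH (final) for 5 min at ~22 deg C, then incubated with compound 15 min before 400 uM selenite. A first-read NADPH fluorescence drop versus no-compound background flagged substrates.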
PI4K2A inh: inhibitors of human PI4K2A; Q9BTU6; purified PI4K2A, ADP-Glo luminescence, 1 h; hits give low values; activity change, negative = inhibition, % at 76.9 µM; actives 0.13% (n = 420,000); in the data active means activity change below about -50%; inconclusive means mostly about -30% to -49%
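Compounds are screened against recombinant PI4K2A using PI as substrate and ATP, the latter dispensed at 300 microM. Reactions run one hour at ambient temperature before ADP-Glo detection; full inhibition defined by wells lacking enzyme.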
GALK inh: inhibitors of human galactokinase; actives 0.007% (n = 270,000); Purified GALK, Kinase-Glo residual ATP luminescence; Potency, µM (doses to about 57.5 µM), most hits filed as inhibitors
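Quantitative HTS: GALK 5 nM, ATP 35 uM, galactose 100 uM, 1 h room temperature, then luciferase-based ATP detection.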
Numbers stand for hits; n = inactive; u = inconclusive; x = no result given; ! = not confirmed by another sample; [ ] = dose if it differs, or a comment. Only some compounds are listed: those with a hit (about 1.1% of all), similar ones and a draw of the others. Unless noted, the call rests on the fitted dose curve; in most records, active means well fitted curve in the direction sought with a large enough effect; inconclusive means small, poorly fitted or top-dose-only effect, or another doubt; inactive means no such curve, though single readings can be large; an effect the other way counts as inactive or inconclusive.

SMILES | TrxR1 inh | TrxR1 substrate | PI4K2A inh | GALK inh
CC1(C)CC2CC(C)(CN2S(=O)(=O)c2cccc(C(=O)OCC(=O)NC(N)=O)c2)C1 (stereo not drawn) | u | n | n | x
CC(C)c1ccc(N2C(=O)NC(=O)/C(=C/c3cnc(-c4ccccc4)nc3)C2=O)cc1 | 4µM | n | n | n
COC(=O)C1=C(c2c(C)noc2C)C[C@@H]2CC[C@H]1N2C(=O)NCCO | n | n | -53 | x
COc1ccc(N2C(=O)/C(=C/c3ccc(C)o3)C(=O)NC2=S)cc1 | 20µM | n | n | n
O=C1NC(=O)N(Cc2ccccc2)C(=O)/C1=C/c1cnc(-c2ccccc2)nc1 | 6.3µM | n | n | n
C=C1C(=O)OC2CC(C)C3C=CC(=O)C3(C)C(O)C12 (stereo not drawn) | n | n | u | x
O=C1NC(=O)C(=Cc2ccc(Sc3ccccc3)o2)C(=O)N1 | u | n | n | n
COC[C@@H](NC(C)=O)C(=O)NCc1ccccc1 | x | x | n | x
CCC(=O)C(CC(C)N(C)C)(c1ccccc1)c1ccccc1 (stereo not drawn) | x | x | n | x
CSc1ncc(/C=C2/C(=O)NC(=O)N(C)C2=O)cn1 | 14µM | n | n | n
CN(C)c1nc(OCc2ccccc2)c2ncc(=O)[nH]c2n1 | n | n | n | x
O=[N+]([O-])c1c(Cl)c(Cl)cc(Cl)c1Cl | x | x | n | x
CN1C(=O)C(=Cc2ccc(Sc3ccccc3)o2)C(=O)N(C)C1=S | 20µM | n | n | x
C[N+]1(CCF)[C@@H]2CC[C@H]1CC(OC(=O)C(O)(c1ccccc1)c1ccccc1)C2 (stereo partly drawn) | x | x | n | x
C=CCN1C(=O)/C(=C/c2ccc3c(c2)CCCN3CCC)C(=O)NC1=S | 10µM | n | n | n
CC(C)(C)N1C(=O)NC(=O)/C(=C\c2ccc3c(c2)CCN3CCCCl)C1=O | u | n | n | n
CN1C(=O)C(=Cc2ccc(Sc3ccccc3)o2)C(=O)N(C)C1=O | u | n | n | n
O=[N+]([O-])c1ccc(O)c([N+](=O)[O-])c1 | n | n | n | x
O=C1CN2CCOC2(c2ccccc2Cl)c2cc(Cl)ccc2N1 (stereo not drawn) | x | x | n | x
CCN1C(=O)/C(=C/c2ccc3c(c2)CCN3CCCCl)C(=O)NC1=S | 28µM | n | n | n
O=C1C(=O)c2ccccc2-c2ccccc21 | 10µM | 3.2µM | u | 3.2µM
CSc1ncc(/C=C2/C(=O)NC(=O)N(C3CCCCC3)C2=O)cn1 | 11µM | n | n | n
Cc1ccc(C=C2C(Cl)=C(Cl)C(Cl)=C2Cl)cc1 | 3.2µM | n | n | n
O=c1oc(Cl)c(Cl)c2ccccc12 | 7.5µM | n | n | x
ClC1=C(Cl)[C@]2(Cl)[C@@H]3[C@@H]4C[C@@H]([C@H]5O[C@@H]45)[C@@H]3[C@@]1(Cl)C2(Cl)Cl | x | x | n | x
SMILES | TrxR1 inh | TrxR1 substrate | PI4K2A inh | GALK inh
COc1ccc(OC)c(CC(C)N)c1 (stereo not drawn) | x | x | n | x
O=C1NC(=S)NC(=O)C1=Cc1ccc(OCC(=O)N2CCCC2)cc1 | 5.6µM | n | n | n
Cc1c(C=C2C(=O)N(C)C(=S)N(C)C2=O)c2ccccc2n1CC(=O)NCC1CCCO1 (stereo not drawn) | 13µM | n | n | n
CNc1cc(Cl)c2nonc2c1[N+](=O)[O-] | 0.35µM | n | n | n
O=[N+]([O-])/C=C/c1ccc2c(c1)OCO2 | 10µM | n | n | x
O=[N+]([O-])c1ccc(Cl)c([N+](=O)[O-])c1 | 2.8µM | n | n | x
O=C(O)c1ccc(=O)[nH]c1 | x | x | n | x
CCOc1ccc(C=C2C(=O)NC(=S)NC2=O)cc1OCC | 8.9µM | n | n | x
O=c1c2ccccc2[se]n1-c1ccccc1 | 28µM! | u | n | n
CN(C)c1ccc(C=C2C(=O)NC(=S)NC2=O)cc1 | 4µM | n | n | x
C[C@@H]1CC2C3CC=C4C[C@@H](O)CC[C@]4(C)C3CC[C@]2(C)[C@H]1O (stereo partly drawn) | n | n | n | x
CCc1ccc(N2C(=O)NC(=O)/C(=C\c3cccn3CCOc3ccc(C(C)C)cc3)C2=O)cc1 | n | n | n | n
O=C1NC(=O)N(Cc2ccc(F)cc2)C(=O)/C1=C/c1cccs1 | 18µM | n | n | n
CSc1ncc(/C=C2/C(=O)NC(=O)N(c3ccc(C(C)C)cc3)C2=O)cn1 | 10µM | n | n | n
O=C1C(=O)c2cccc3cccc1c23 | n | n | n | x
C=C1C(=O)O[C@@H]2C[C@@H](C)[C@@H]3C=CC(=O)[C@@]3(C)[C@@H](OC(=O)CC(=O)O[C@H]3[C@@H]4C(=C)C(=O)O[C@@H]4C[C@@H](C)[C@@H]4C=CC(=O)[C@]43C)[C@H]12 | u | n | -70 | n
O=C1NC(=O)N(c2ccccc2F)C(=O)/C1=C/c1ccc(Oc2ccc([N+](=O)[O-])cn2)cc1 | 3.5µM | n | n | n
CCCCCCCCCC[Si](C)(C)CCC(=O)NC(Cc1ccc(C)cc1)c1ccccc1 (stereo not drawn) | n | n | n | x
O=C1NC(=O)N(c2ccc(Cl)cc2)C(=O)/C1=C\c1ccc(Sc2nc3ccccc3[nH]2)o1 | 13µM | n | u | n
Cc1ccc([N+](=O)[O-])[c]2c1[O][Hg]2 | x | x | n | x
CCC(CC)(CNC(=O)CCCO)c1cccc(OC)c1 | x | x | n | x
CC(C)CN(CC(C)C)c1ccc(C=C2C(=O)NC(=S)NC2=O)cc1[N+](=O)[O-] | 2.5µM | n | n | n
C[C@H](CN1CCOCC1)C(C(=O)N1CCCC1)(c1ccccc1)c1ccccc1 | x | x | n | x
CCN(CC)c1ccc(C=C2C(=O)NC(=S)NC2=O)cc1 | 4.5µM | n | n | n
O=C(Cn1cc(C=C2C(=O)NC(=O)NC2=O)c2ccccc21)NCC1CCCO1 (stereo not drawn) | n[0.0914 µM] | n | n | n
SMILES | TrxR1 inh | TrxR1 substrate | PI4K2A inh | GALK inh
CCCCN1C(=O)NC(=O)/C(=C/c2cnc(SC)nc2)C1=O | u | n | n | n
O=C1NC(=S)N(C2CC2)C(=O)/C1=C/c1ccc2c(c1)CCN2CCCCl | 7.9µM | n | n | n
Cc1ccc(C)c(N2CCN(c3nc4ccc(Cl)cc4n4cnnc34)CC2)c1 | n | n | n | x
CCc1ccc(N2C(=O)NC(=O)/C(=C/c3ccsc3)C2=O)cc1 | x | x | x | n
C[C@@H]1CC2=CC(=O)CC[C@@H]2[C@H]2CC[C@@]3(C)[C@@H](CC[C@]3(C)O)[C@@H]21 | x | x | n | x
C=CCC1(C(C)CC)C(=O)NC(=O)NC1=O (stereo not drawn) | x | x | n | x
C=CCN1C(=O)/C(=C\c2ccc(N3CCOCC3)o2)C(=O)NC1=S | n | n | n | n
C[C@H]1CC[C@@H]2[C@@H](C)[C@H]3[C@H](C[C@H]4[C@@H]5CC=C6C[C@@H](O[C@@H]7O[C@H](CO)[C@H](O)[C@H](O[C@@H]8O[C@H](CO)[C@@H](O)[C@H](O)[C@H]8O)[C@H]7O[C@@H]7O[C@@H](C)[C@H](O)[C@@H](O)[C@H]7O)CC[C@]6(C)[C@H]5CC[C@]34C)N2C1 | 71µM | n | n | x
COc1cc2c(cc1/C=C/[N+](=O)[O-])OCO2 | u | n | n | n
S=C(SSC(=S)N1CCCCC1)N1CCCCC1 | x | x | n | x
